Hits are enriched below; roughly 3.1% of the tested compounds scored in any of these assays.
GoLoco inh red: inhibitors of human Gai1-RGS12 GoLoco interaction (red fluorophore); Potency, µM (highest dose often 61.6 µM), inactives show at the highest dose activity, negative = inhibition, actives largely listed as inhibitors; Gai1:RGS12 GoLoco peptide FP, rhodamine, 10 min; 230,000 compounds, 0.44% hits; P63096; active = well fitted inhibition curve with a large enough effect, not every such curve was filed as active; inactive = no such curve, though single readings can be large or run the other way; note: nearly all actives have a fitted effect of over 30% in size
Target sequence (P63096 whole entry, looked up): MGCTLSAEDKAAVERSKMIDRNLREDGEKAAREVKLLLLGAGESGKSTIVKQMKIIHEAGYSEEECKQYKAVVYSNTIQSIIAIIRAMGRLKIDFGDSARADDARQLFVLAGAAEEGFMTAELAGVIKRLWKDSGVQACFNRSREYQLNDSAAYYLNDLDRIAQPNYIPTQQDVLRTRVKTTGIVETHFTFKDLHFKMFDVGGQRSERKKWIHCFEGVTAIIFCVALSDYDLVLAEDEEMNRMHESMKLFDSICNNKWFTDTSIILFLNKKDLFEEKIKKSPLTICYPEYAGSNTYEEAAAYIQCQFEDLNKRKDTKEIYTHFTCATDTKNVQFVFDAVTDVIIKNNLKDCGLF
TRb SRC2 PPI: inhibitors of human thyroid hormone receptor beta-SRC2 interaction; Potency, µM (top dose mostly 106 µM), inactives show at the top dose activity change, negative = inhibition, usual class: inhibitors; P10828; TRbeta-SRC2 peptide binding, fluorescence polarization; receptor liganded with 1 µM T3; 280,000 compounds, 0.065% hits;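 note: plate controls were bound peptide for no effect and peptide without receptor for full effect; nearly all actives have a fitted effect of over 50% in size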
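Human TRb ligand-binding domain (0.6 uM) is mixed with 20 nM Texas Red SRC2 peptide and 1 uM T3; after compound addition and 5 hr at ambient temperature, polarization is measured and normalized to unbound and bound controls.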
Tau fluor cs: counter-screen for tau fibril formation inhibitors. tau K18 P301L Alexa594 fluorescence, heparin fibrillization. Potency, µM (titrated, usually from 57.7 µM), for inactives: at the top dose activity change, negative = decrease. 280,000 compounds, 0.93% hits; note: nearly all actives have a fitted effect of over 55% in size
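Human K18 P301L tau (15 uM unlabeled plus 0.24 uM Alexa 594-labeled, final) in 100 mM sodium acetate pH 7 was mixed with compound and 20 uM heparin and incubated 6 hr at 37 C.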
Tau fibril ThT: inhibitors of human tau fibril formation, thioflavin T binding. Potency, µM (titrated, usually from 57.4 µM), for inactives: at the top dose activity, negative = inhibition, most hits filed as inhibitors. 270,000 compounds, 2.1% hits. recombinant tau K18 P301L (four-repeat tau fragment), heparin-induced fibrillization, ThT fluorescence. P10636; note: nearly all actives have a fitted effect of over 55% in size
Target sequence (P10636 561-689 P618L limits assumed): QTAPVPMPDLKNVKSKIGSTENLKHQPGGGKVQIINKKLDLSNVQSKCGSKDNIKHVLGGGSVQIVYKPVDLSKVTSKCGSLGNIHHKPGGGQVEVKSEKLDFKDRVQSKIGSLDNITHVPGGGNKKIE
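Tau K18 P301L fragment (15 uM unlabeled plus 0.24 uM Alexa 594-labeled) in 100 mM sodium acetate pH 7 with compound, fibrillization induced by 20 uM heparin for 6 hr at 37 C. Thioflavin T (30 uM) added, fluorescence read after 1 hr (ex 450, em 510 nm).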
TR SRC2 fluor cs: counter-screen for TRb-SRC2 inhibitors: fluorescence interference; TRb/SRC2 Texas Red total fluorescence interference; Potency, µM (top dose mostly 106 µM), inactives show top-dose fluorescence change, negative = quenching; 280,000 compounds, 0.29% hits; AID 1479; active = well fitted curve in either direction with a large enough effect; inconclusive = small, poorly fitted or top-dose-only effect
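Human TRβ ligand-binding domain (0.6 uM) and Texas Red SRC2 peptide (20 nM) in Tris buffer with 1 uM T3 and 5% DMSO were incubated with pinned compound for 5 hr at ambient temperature. Total fluorescence was computed as S + 2P (555/632 nm).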
Tau FP inhib: blocks human tau fibril formation measured by polarization. P10636. K18 P301L tau heparin fibrillization, Alexa594 FP, 6 h. Potency, µM (highest dose often 57.7 µM), for the others: top-dose activity, negative = inhibition, hits mostly inhibitors. 280,000 compounds, 0.39% hits; note: nearly all actives have a fitted effect of over 55% in size
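FP of Alexa 594-tau after heparin (20 uM) induction. Substrate: human K18 P301L, 15 uM unlabeled, 0.24 uM labeled. Buffer 100 mM sodium acetate pH 7. 6 hr, 37 C.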
* marks the source's active call; other numbers are inactive results; ? = inconclusive; nt = no result given; [ ] = another dose, or the depositor's remark. Unless noted, calls come from the whole dose curve; as a rule, active = well fitted curve in the direction sought with a large enough effect; inconclusive = small, poorly fitted or top-dose-only effect, or another doubt; inactive = no such curve, though single readings can be large; an effect the other way counts as inactive or inconclusive. Unless noted, % is set by controls: 0 for no effect and ±100 for the full control effect; potency is the fitted concentration of half-maximal effect.

SMILES	GoLoco inh red	TRb SRC2 PPI	Tau fluor cs	Tau fibril ThT	TR SRC2 fluor cs	Tau FP inhib
O=C(Nc1ccc(F)cc1)Nc1cc(OCC(F)(F)F)cc(OCC(F)(F)F)c1	8%	5%	?	-4%	11%	8.9µM*
COc1cc(N2CCCC2)c(OC)cc1/C=C(/C#N)c1cccc(F)c1	9%	?	?	?	10%	13%
O=c1[nH]c(NCCO)nc2ncn(Cc3ccccc3)c12	5%	-12%	-7%	-6%	0%	-1%
COC(=O)c1ccc2c(c1O)C(=O)c1ccccc1C2=O	-2%	5%	?	5.6µM*	-4%	-3%
CN(C)S(=O)(=O)Oc1cccc(C(=O)Nc2ccc(Cl)c(Cl)c2)c1	-3%	-3%	?	1%	3%	20µM*
COc1cccc(C2N(c3cccc(Cl)c3)C(=O)C3CCCN32)c1 (stereo not drawn)	3%	-1%	-6%	0%	0%	-2%
O=C1N/C(=N\S(=O)(=O)Cc2ccccc2)S/C1=C/c1cc([N+](=O)[O-])ccc1O	57%	2%	?	5µM*	-19%	1%
COc1cc(CNc2ccc(N3CCCC3)cc2)cc(Cl)c1OC	10%	-10%	?	4µM*	9%	?
COCC1CCN(Cc2cn[nH]c2-c2ccc(OC)cc2F)C1 (stereo not drawn)	47%	-5%	11%	10%	-1%	8%
CCOC(=O)C1CCCN(C(=O)/C=C/c2cc(OC)c(OC)c(OC)c2)C1 (stereo not drawn)	7%	-1%	-1%	2%	-4%	0%
Cc1ccc(Nc2nnc(SCC(=O)Nc3cccc(S(=O)(=O)N4CCCCC4)c3)s2)cc1	-38%	12%	7.9µM*[quencher]	-1%	0%	-13%
Cc1ccc(NC(=O)CSc2nc3ccc(Br)cc3[nH]2)c(C)c1	nt	-3%	?	9%	-3%	22µM*
COc1ccc(-n2nnnc2SCC(=O)Nc2ccccc2N2CCOCC2)cc1OC	13%	3%	-17%	10µM*	2%	-80%
O=C(O)c1ccc2nc(-c3ccco3)c(-c3ccco3)nc2c1	-21%	-10%	?	7.9µM*	?	10µM*
CCOc1ccc2nc(Cl)c(C3CC(c4ccco4)=NN3S(=O)(=O)c3ccccc3)cc2c1 (stereo not drawn)	15%	1%	-4%	9%	1%	-10%
CC1CCN(S(=O)(=O)c2ccc(NC(=O)Cn3nnc(-c4ccccc4)n3)cc2)CC1	4%	27%	?	11%	1%	?
N#C/C(=C\c1ccc(N2CCOCC2)cc1)c1ccccc1	2%	0%	?	?	-7%	11%
Cc1ccc(F)cc1NC(=O)Nc1cc(C(C)(C)C)nn1C	3%	-6%	-27%	-5%	-2%	5%
CC(=O)Nc1ccc(NC(=O)CC2Nc3cccc4cccc(c34)NC2=O)cc1 (stereo not drawn)	13%	-10%	?	?	-6%	11%
COC(=O)c1ccc(N2C(=O)CC(SCC(=O)Nc3ccc(OC)cc3)C2=O)cc1 (stereo not drawn)	14%	6%	nt	nt	2%	nt
Cc1ccc(N(CC(O)COCc2ccco2)S(=O)(=O)c2ccc(C)cc2)cc1 (stereo not drawn)	0%	-8%	-23%	32µM*	1%	?
O=C1/C(=C/c2ccc(O)cc2)SC(=S)N1CC1CCCO1 (stereo not drawn)	217%	-11%	13µM*[quencher]	10µM*	-2%	?
COc1cc(/C=N/N2C(=O)c3ccccc3C2=O)ccc1O	-4%	-7%	-9%	?	-3%	-2%
